# Laboratory results taken from the supplement of paper PMC13380429.
# Counter-ions that a name gives are not always drawn.
# Columns and labels:
# [1] = test system: Vero E6 infected with SARS-CoV-2; assay: morphology score (similarity to uninfected cells); higher = more like uninfected cells; conditions: 24 h
# [2] = test system: Vero E6 infected with SARS-CoV-2; assay: SARS-CoV-2 infection rate relative to infected DMSO; higher = more infection, active = 60 or less; conditions: 24 h
Structure (SMILES),morphology score [1],SARS-CoV-2 infection rate [2]
CC(C)=CCC[C@]1(C)C=Cc2c(O)c3c(c(CC=C(C)C)c2O1)O[C@]12C(=C[C@@H]4C[C@H]1C(C)(C)O[C@@]2(C/C=C(/C)C(=O)O)C4=O)C3=O [gambogic-acid] (10 µM),0.0235,106% (inactive)
CC1CCc2cc(F)cc3c(=O)c(C(=O)O)cn1c23 (configuration not stated) [flumequine] (10 µM),-0.154,116% (inactive)
Cn1c(NCCN(CCO)CCCc2ccc([N+](=O)[O-])cc2)cc(=O)n(C)c1=O [nifekalant] (10 µM),-0.0636,120% (inactive)
CCOC(=O)Nc1ccc2c(c1)N(C(=O)CCN(CC)CC)c1ccccc1S2 [ethacizin] (10 µM),0.00909,112% (inactive)
CC(C)n1cnc2c(NCCc3ccc(O)cc3)nc(-c3csc4ccccc34)nc21 [stemregenin-1] (10 µM),0.692,67% (inactive)
CN(C)CCCN1c2ccccc2Sc2ccc(Cl)cc21 [chlorpromazine] (0.833333 µM),0.071,98.5% (inactive)
COCCc1ccc(OCC(O)CNC(C)C)cc1 (configuration not stated) [metoprolol] (10 µM),0.0844,101% (inactive)
C=C[C@@H]1C[C@]1(NC(=O)[C@@H]1C[C@@H]2CN1C(=O)[C@H](C(C)(C)C)NC(=O)O[C@@H]1C[C@H]1CCCCCc1nc3ccc(OC)cc3nc1O2)C(=O)NS(=O)(=O)C1CC1 [grazoprevir] (10 µM),0.0897,109% (inactive)
O=C(O)CSCC(=O)NC1CCSC1=O (configuration not stated) [erdosteine] (10 µM),-0.0411,104% (inactive)
CC[C@@H](C)N(C)C(=O)c1cc2ccccc2c(-c2ccccc2Cl)n1 (10 µM),-0.122,111% (inactive)
N[C@@H](C(=O)O)c1nn[nH]n1 (racemic) [tetrazol-5-yl-glycine-(RS)] (10 µM),0.03,98% (inactive)
COCCN1CCN(Cc2ccc(-c3n[nH]c4c3C(=O)c3c(NC(=O)NN5CCOCC5)cccc3-4)cc2)CC1 (10 µM),-0.35,117% (inactive)
CC(C)(C)c1cc(/C=C(\C#N)C(N)=S)cc(C(C)(C)C)c1O [tyrphostin-AG-879] (0.833333 µM),0.166,102% (inactive)
CCCCCCCN(CC)CCC[C@@H](O)c1ccc(NS(C)(=O)=O)cc1 (racemic) [ibutilide] (10 µM),0.189,107% (inactive)
CC(C)=CCC/C(C)=C/CC/C(C)=C/CCC(=O)OC/C=C(\C)CCC=C(C)C [geranyl-farnesylacetate] (10 µM),-0.0168,99% (inactive)
CCn1cc(C(=O)O)c(=O)c2cnc(N3CCCC3)nc21 [piromidic-acid] (10 µM),0.0342,99.5% (inactive)
COC(=O)Nc1nc2cc(C(=O)c3cccs3)ccc2[nH]1 [nocodazole] (0.833333 µM),0.025,104% (inactive)
Nc1c2ccccc2nc2ccccc12 [9-aminoacridine] (0.833333 µM),0.102,106% (inactive)
C[C@@H]1CCCN1CCc1cc2cc(-c3ccc(C#N)cc3)ccc2o1 (10 µM),0.44,80.5% (inactive)
CCCCOc1ccc(CC(=O)NO)cc1 [bufexamac] (10 µM),0.234,94% (inactive)
CCC(=O)Nc1cccc(Oc2nc(Nc3ccc(N4CCN(C)CC4)cc3OC)ncc2Cl)c1 (10 µM),0.0191,114% (inactive)

Structure (SMILES),morphology score [1],SARS-CoV-2 infection rate [2]
CC(C)NCC(O)c1ccc([N+](=O)[O-])cc1 (configuration not stated) [nifenalol] (10 µM),-0.141,118% (inactive)
CN1C(=O)CC(c2ccccc2)C1=O (configuration not stated) [phensuximide] (10 µM),0.0814,112% (inactive)
COC(=O)c1c(C)[nH]c(C)c1C(=O)c1ccccc1Cc1ccccc1 (10 µM),-0.254,118% (inactive)
CCOc1nc2cccc(C(=O)OCc3oc(=O)oc3C)c2n1Cc1ccc(-c2ccccc2-c2noc(=O)[nH]2)cc1 [azilsartan-medoxomil] (10 µM),-0.168,116% (inactive)
O=C1C[C@@H](c2ccc(O)cc2)Oc2cc(O)ccc21 (10 µM),0.025,110% (inactive)
COc1cc(OC)nc(O[C@H](C(=O)O)C(OC)(c2ccccc2)c2ccccc2)n1 [darusentan] (10 µM),-0.0345,116% (inactive)
O=C(NO)C1(CS(=O)(=O)c2ccc(Oc3ccc(Cl)cc3)cc2)CCOCC1 (10 µM),0.0418,98.5% (inactive)
c1cc(-c2cnn3cc(-c4ccc(N5CCNCC5)cc4)cnc23)c2cccnc2c1 (0.833333 µM),-0.148,103% (inactive)
O=C(O[C@H]1C[C@H]2CC[C@@H](C1)[N+]21CCCC1)C(O)(c1ccccc1)c1ccccc1 [trospium] (10 µM),0.0583,102% (inactive)
C[C@H](N)Cc1c[nH]cn1 [alpha-methylhistamine-dihydrobromide-(S)-(+)] (10 µM),0.17,99% (inactive)
CCN1C[C@H](C)n2c(c(O)c3c(=O)n(Cc4ccc(F)c(Cl)c4)nc(C(=O)NC)c32)C1=O (10 µM),0.0188,97.5% (inactive)
CSc1ccc(OCc2ncc([N+](=O)[O-])n2C)cc1 [fexinidazole] (10 µM),-0.0351,114% (inactive)
CCCCN(CC)c1nc(C)nc2c1c(C)c(C)n2-c1c(C)cc(C)cc1C [antalarmin] (10 µM),0.193,93% (inactive)
CCCCNc1ccc(C(=O)OCCN(C)C)cc1 [tetracaine] (10 µM),-0.144,116% (inactive)
NC(=O)N1CCC(CC(=O)N2CCC([C@H]3c4ncc(Br)cc4CCc4cc(Cl)cc(Br)c43)CC2)CC1 [lonafarnib] (10 µM),0.736,43.5% (active)
N#C/C(=C\c1ccc(O)c(O)c1)C(=O)NCCCCc1ccccc1 (0.833333 µM),0.167,89.5% (inactive)
COc1ccc(-c2nc(N3CCOCC3)c3sc(CN(C)c4ncc(C(=O)NO)cn4)cc3n2)cn1 (10 µM),-0.449,116% (inactive)
Cc1nc2ccccc2n1Cc1ccc(Cl)cc1 [chlormidazole] (10 µM),-0.099,118% (inactive)
CCN(CC)CCOC(=O)C(c1ccccc1)C1CCCCC1 (configuration not stated) [drofenine] (10 µM),0.275,99.5% (inactive)
CC(C(=O)O)c1ccc(C(=O)c2cccs2)cc1 (configuration not stated) [suprofen] (10 µM),0.123,108% (inactive)
COP(=O)(OC)OC(c1ccc(Cl)cc1)P(=O)(OC)OC (configuration not stated) [mifobate] (10 µM),-0.0183,106% (inactive)

Structure (SMILES),morphology score [1],SARS-CoV-2 infection rate [2]
C[C@H]1[C@H](NC(=O)/C(=N\OC(C)(C)C(=O)O)c2csc(N)n2)C(=O)N1S(=O)(=O)O [aztreonam] (10 µM),-0.0447,94% (inactive)
c1ccc(CNCc2ccc(CN3CCCNCCNCCCNCC3)cc2)nc1 (10 µM),0.129,100% (inactive)
CC(=O)Nc1ccc(OCC(O)CNC(C)C)cc1 (configuration not stated) [practolol] (10 µM),-0.0762,106% (inactive)
CCCCCCCCCCCC1=C(O)C(=O)C=C(O)C1=O [embelin] (10 µM),-0.0413,106% (inactive)
CC(C)[C@H](CO)Nc1nc(Nc2cc(N)cc(Cl)c2)c2ncn(C(C)C)c2n1 [aminopurvalanol-a] (0.833333 µM),-0.224,108% (inactive)
C[C@H]1c2cccc(O)c2C(=O)C2=C(O)[C@]3(O)C(=O)C(C(N)=O)=C(O)[C@@H](N(C)C)[C@@H]3[C@@H](O)[C@@H]21 [doxycycline] (10 µM),0.0783,97% (inactive)
N#Cc1cn([C@@H]2O[C@H](CO)[C@@H](O)[C@H]2O)c2ncnc(N)c12 [toyocamycin] (0.833333 µM),-0.0555,104% (inactive)
Oc1cc(O)cc(O)c1 [phloroglucin] (10 µM),-0.0825,114% (inactive)
Nc1n[nH]c2nnc(-c3c(-c4ccccc4)nn4ccccc34)cc12 (10 µM),0.264,103% (inactive)
CC(C)(O)CC(=O)O [beta-hydroxy-beta-methylbutyrate] (10 µM),0.0168,105% (inactive)
N#C/C(=C\c1cccn1S(=O)(=O)c1cccc([N+](=O)[O-])c1)S(=O)(=O)c1ccc(F)cc1 (10 µM),-0.181,109% (inactive)
CC[C@@H]1Cn2c(c3nc(-c4ccccc4)nc-3n(C)c2=O)N1 (10 µM),0.14,90.5% (inactive)
CN(C)CCOc1ccc(/C(=C(/CCCl)c2ccccc2)c2ccccc2)cc1 [Toremifene citrate] (10 µM),0.422,77% (inactive)
CC1=C(/C=C/C(C)=C/C=C/C(C)=C/CO)C(C)(C)CCC1 [retinol] (10 µM),-0.0178,110% (inactive)
COc1cc([C@@H]2c3cc4c(cc3[C@@H](O[C@@H]3O[C@@H]5CO[C@@H](c6cccs6)O[C@H]5[C@H](O)[C@H]3O)[C@H]3COC(=O)[C@H]23)OCO4)cc(OC)c1O [teniposide] (10 µM),-0.0983,111% (inactive)
Cc1cc(O)ccc1Cl [chlorocresol] (10 µM),0.0498,95.5% (inactive)
C=C(C)[C@@H]1[C@H]2OC(=O)[C@@H]1[C@]1(O)C[C@H]3O[C@]34C(=O)O[C@H]2[C@]14C [picrotoxinin] (10 µM),0.0677,116% (inactive)
c1ccc(-c2nn3c(c2-c2ccnc4cc(OCCN5CCOCC5)ccc24)CCC3)nc1 (10 µM),0.686,80% (inactive)
CCCC[C@@H](C=O)NC(=O)[C@H](CC(C)C)NC(=O)OCc1ccccc1 [calpeptin] (10 µM),0.815,12.5% (active)
